Most compounds without a hit are left out; they make up all but 21% or so of the library.
DT40 TDP1 CPT: growth inhibition of DT40 Tdp1-/-;hTDP1 cells with camptothecin (screen for TDP1 inhibitors) | chicken DT40 Tdp1-/-;hTDP1 cells + 20 nM CPT, ATP luminescence, 48 h | Potency, µM (titrated, usually from 46.2 µM), actives largely listed as inhibitors | hit rate 12% among 420,000; note: nearly all actives have a fitted effect of over 55% in size
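Chicken DT40 Tdp1-/- cells stably complemented with human TDP1 were seeded at 400 cells/well in medium containing 20 nM camptothecin, exposed to pin-transferred compounds, and grown at 37 °C for at least 48 hr. Viability was read as ATP luminescence.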
IL1B secr inh: blocks inflammasome-driven IL-1 beta release; hit rate 4.7% among 360,000; activity change, % at 57.5 µM; THP-1 LPS/ATP IL-1B secretion, AlphaLISA, 16 h; active compounds read low; AID 743279; in the data active = activity change below about -50%; inconclusive = mostly about -30% to -49%
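THP-1 cells pretreated 1 hr with compounds (up to 57.5 uM final), then stimulated with LPS (250 ng/mL final) plus ATP (1.25 mM final); secreted IL-1B measured by AlphaLISA after 16 hr, decreased signal indicating inhibition.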
DT40 TDP1 no CPT: qHTS for Inhibitors of human tyrosyl-DNA phosphodiesterase 1 (TDP1): qHTS in cells in absence of CPT. DT40 Tdp1-/- hTDP1 cells, no CPT, ATP luminescence, 48 h. Potency, µM (titrated, usually from 46.2 µM), usual class: inhibitors. hit rate 15% among 420,000. AID 686978, 2013; note: nearly all actives have a fitted effect of over 55% in size
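Luminescent ATP content (CellTiter-Glo) served as the growth readout. Knockout chicken DT40 cells expressing human TDP1 were exposed to compounds without camptothecin for a minimum 48 hr at 37 °C.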
RORg inh: inhibitors of mouse ROR gamma transcriptional activity | P51450 | Drosophila S2 Gal4-RORgamma UAS-luciferase reporter, 20 h | Potency, µM (highest dose often 53.6 µM), most hits filed as inhibitors | hit rate 5.4% among 310,000; note: nearly all actives have a fitted effect of over 60% in size
Target sequence (P51450 whole entry, looked up, the tested form may be a part): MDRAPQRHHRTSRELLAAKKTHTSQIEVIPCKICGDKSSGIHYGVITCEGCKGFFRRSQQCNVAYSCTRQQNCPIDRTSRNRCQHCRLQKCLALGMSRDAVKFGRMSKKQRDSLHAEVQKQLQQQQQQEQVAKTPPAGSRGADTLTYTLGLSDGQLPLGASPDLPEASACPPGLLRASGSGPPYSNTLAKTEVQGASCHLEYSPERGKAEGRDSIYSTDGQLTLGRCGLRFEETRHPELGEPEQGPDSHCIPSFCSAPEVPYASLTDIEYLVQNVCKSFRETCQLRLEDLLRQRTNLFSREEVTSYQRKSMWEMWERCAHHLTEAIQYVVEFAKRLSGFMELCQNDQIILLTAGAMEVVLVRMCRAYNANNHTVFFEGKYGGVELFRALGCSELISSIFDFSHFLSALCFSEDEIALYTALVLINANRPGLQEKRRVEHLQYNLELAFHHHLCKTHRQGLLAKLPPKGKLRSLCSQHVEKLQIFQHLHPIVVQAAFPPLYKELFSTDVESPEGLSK
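Compounds are pin-transferred onto Drosophila Schneider cells expressing a copper-inducible Gal4–ROR gamma transactivation domain fusion. After 1 hr, copper sulfate is added to 700 uM final; luciferase is read 20 hr later.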
Gal4-VP16 FLuc: inhibits Gal4-VP16 luciferase reporter, ROR gamma counter-screen; hit rate 3.5% among 310,000; Drosophila S2 Gal4-VP16 UAS-luciferase, luminescence, 20 h; Potency, µM (top dose mostly 53.6 µM), usual class: inhibitors;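 note: Gal4-VP16 expression switched on by copper sulfate through the metallothionein promoter; nearly all actives have a fitted effect of over 50% in size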
ELG1 DNA repair: blocks ELG1-dependent DNA repair in HEK293T cells | HEK293T ELG1-luciferase reporter, luminescence, 16 h; DNA damage induced by 5-fluorouridine | Potency, µM (series often up to 46.1 µM), usual class: inhibitors | hit rate 2.3% among 330,000 | AID 504467; note: nearly all actives have a fitted effect of over 55% in size
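Luminescence from the luciferase reporter, measured 30 min after ONE-Glo reagent at room temperature, was the read-out. Beforehand, 2,000 cells per well were exposed for 16 hr at 37 °C to 5-fluorouridine together with compound or vehicle.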
A number is an active result; n = inactive; u = inconclusive; x = not tested or not shown; [ ] = remark or other dose. Unless noted, calls come from the whole dose curve; as a rule, active = well fitted curve in the direction sought with a large enough effect; inconclusive = small, poorly fitted or top-dose-only effect, or another doubt; inactive = no such curve, though single readings can be large; an effect the other way counts as inactive or inconclusive.

SMILES | DT40 TDP1 CPT | IL1B secr inh | DT40 TDP1 no CPT | RORg inh | Gal4-VP16 FLuc | ELG1 DNA repair
CN(CCCNC(=O)c1cc2c(=O)[nH]c3ccccc3c2n1C)Cc1ccccc1 | n | n | u | n | n | n
CC(=O)Nc1ccc(S(=O)(=O)c2ccc(N)cc2)cc1 | n | n | n | n | n | u
CCn1ccc(C(=O)NC2=C(C#N)CCC2)n1 | n | n | n | n | n | n
CCOc1ccc2nnc(-c3ccc(Br)cc3)n2n1 | u | n | 15µM | u | n | n
CCC1=Nc2cc(C(=O)NC3CCCC3)ccc2Sc2ccc(Cl)cc21 | 0.92µM | x | 0.92µM | x | x | x
FC(F)C(F)(F)Oc1cccc(Nc2nccn3c(-c4cc(C(F)(F)F)cc(C(F)(F)F)c4)cnc23)c1 | u | n | u | x | x | x
Cc1cnc(SCc2ccccn2)nc1C1CCCN(C(=O)c2coc3c2C(=O)CCC3)C1 (stereo not drawn) | u | x | 23µM | x | x | x
CCCCCOc1ccc(Cn2c(=O)oc3ccc(C)cc32)cc1OC | 26µM | x | 21µM | x | x | x
COc1ccc(N/C(=N/c2nc(C)cc(C)n2)NC(=O)Nc2ccc(Cl)c(Cl)c2)c(OC)c1 | n | n | n | n | n | n
Cc1ccc(C)c2[nH]c(=O)c(CN(CCN3CCOCC3)Cc3nnnn3CC3CCCO3)cc12 (stereo not drawn) | n | n | n | n | n | 16.4µM
COc1cccc(Nc2sc(C(=O)c3ccc(Cl)cc3)c(N)c2C(=O)NCc2ccc(C)cc2)c1 | 2.9µM | x | 4.6µM | x | x | x
O=C(Nc1ccncc1)c1ccc(-c2ccccc2)cc1 | 3.3µM | n | 2.9µM | 7.9µM | u | 1.8µM
O=C(Cc1ccc(Cl)cc1Cl)OCC(=O)N1CCCCC1 | n | n | n | n | n | n
COCCNC(=O)/C(C#N)=C/c1c(N2CCN(c3ccccc3)CC2)nc2ccccn2c1=O | n | n | 18µM | n | n | n
O=C(Nc1ccc([N+](=O)[O-])cc1)c1nc[nH]c1C(=O)NC1CCCCC1 | u | n | u | 1.58µM | 3.55µM | u
CCOC(=O)Cn1c(=N)n(CCOc2ccc3ccccc3c2)c2ccccc21 | 18µM | n | u | n | n | n
COc1cc(C=NNC(=S)Nc2ccc(S(=O)(=O)N3CCCCC3)cc2)cc(OC)c1OC | 16µM | n | 8.2µM | x | x | x
Cc1ccc(-c2cc3ncc4c(n3n2)-c2ccccc2OC4)cc1 | n | x | n | x | x | x
CN(C)C(CNC(=O)c1ccc2ccccc2n1)c1ccccc1 (stereo not drawn) | u | n | 18.4µM | n | n | n
CC(NC(=O)c1c(O)c2ccccc2n(C)c1=O)c1ccccc1 (stereo not drawn) | 23µM | n | 18µM | n | u | u
O=C(c1ccco1)N1CCN(C(=S)Nc2ccc(F)c(Cl)c2)CC1 | n | n | n | n | n | n
CC(C)C[C@H](NC(=O)[C@@H]1Cc2c([nH]c3ccccc23)C2c3ccccc3C(=O)N21)C(=O)N1CCC[C@@H]1C(=O)O (stereo partly drawn) | n | n | n | n | n | n
Cc1ccc(O)c(NC(=O)c2cc(-c3ccc(F)cc3)on2)c1 | n | u | n | n | n | u
CNC(=S)N(Cc1ccc(OC)cc1)Cc1cc2cc(C)ccc2[nH]c1=O | n | n | n | n | n | n
O=C(NCc1ccccc1)c1cc(C2COCCN2C(=O)C/C=C/c2ccccc2)on1 (stereo not drawn) | u | n | u | x | x | x
SMILES | DT40 TDP1 CPT | IL1B secr inh | DT40 TDP1 no CPT | RORg inh | Gal4-VP16 FLuc | ELG1 DNA repair
O=c1[nH]cc(I)cc1I | n | n | n | n | n | n
O=C(CN1C(=O)CCC1=O)NCC12CC3CC(CC(C3)C1)C2 | u | u | 26µM | n | n | x
COc1ccc(NC(=O)CN(C)C(=O)c2cn(-c3ccccc3)nc2-c2ccc(OC)cc2)cc1 | u | n | u | x | x | u
Cc1nc2nc(SCC(=O)NCCCN3CCCC(C)C3)nn2c(C)c1Cc1ccccc1Cl (stereo not drawn) | u | u | n | n | n | n
CC(=O)N1c2ccc(S(=O)(=O)N3CCC(C(=O)NC4CCCCC4)CC3)cc2CC1C (stereo not drawn) | n | n | n | n | n | n
CCOC(=O)c1c(C)[nH]c(C(=O)CN2C(=O)NC(C)(C)C2=O)c1C | n | n | n | x | x | n
CCOc1ccc(Nc2nc(C)c(NC(=O)c3cccc(OC)c3)c(Nc3ccc(OCC)cc3)n2)cc1 | 1.46µM | x | 2.31µM | x | x | x
CCCc1cc(C(=O)N/N=C/c2ccc(C)o2)c2ccccc2n1 | u | n | u | 10µM | n | n
Cc1ccc(C)c2[nH]c(=O)c(CN(CC3CCCO3)C(=O)NC3CCCCC3)cc12 (stereo not drawn) | 23.1µM | n | u | n | n | 8.2µM
CCc1c(C)nc2ncnn2c1Nc1ccc(C)c(C)c1 | 23µM | n | u | n | n | n
Cc1cc(C(=O)N/N=C/C=C/c2ccccc2[N+](=O)[O-])c(C)o1 | n | n | n | u | u | u
COC(=O)c1ccc2nc(-c3ccc(OC)c(OC)c3)c(Cc3ccc(C)cc3)n2c1 | u | n | 20.6µM | x | x | x
CCCCOc1cccc(C2c3c(oc4ccccc4c3=O)C(=O)N2c2ccccn2)c1 (stereo not drawn) | n | x | n | x | x | x
CCCCc1c(C)nc2ccc(OC)cc2c1SCCC(=O)O | n | n | n | n | n | n
COc1ccc(-c2nc(-c3ccncc3)no2)c(OC)c1 | n | n | u | 7.9µM | u | u
CC(=O)N1CCc2cc(CNS(=O)(=O)c3ccccc3C(F)(F)F)ccc21 | n | x | n | x | x | x
Fc1ccc(NC(=S)NCc2ccc3c(c2)OCO3)cc1 | u | n | u | 11µM | u | n
Nc1nc2c(ncn2[C@@H]2O[C@H](CO)[C@@H](O)[C@H]2O)c(=O)[nH]1 | n | x | n | n | n | x
COc1cc(/C=C2\N=C(c3ccccc3)NNC2=O)cc(OC)c1OC | 5.17µM | n | 4.61µM | n | n | n
Cc1c(C(=O)NCCc2cccnc2)cnn1-c1ncc2c(n1)-c1ccccc1CC2 | n[9.04 µM] | x | u | x | x | x
COc1ccc(C(=O)Nc2ccc(-c3nc4ncccc4o3)cc2)cc1 | n | x | n | x | x | x
Nc1ncn(C2C[C@H](O)[C@@H](CO)O2)c(=O)n1 (stereo partly drawn) | x | x | x | n[10 µM] | n | x
Cc1ccc(NC(=O)C2(C)CCN2C(=O)C2CCCCC2)cc1C (stereo not drawn) | u | n | 18.4µM | x | x | x
